Test results from ChEMBL document CHEMBL5308541, “MAIP: An Open-Source Tool to Enrich High-Throughput Screening Output and Identify Novel, Druglike Molecules with Antimalarial Activity” (ACS Med Chem Lett, 2023).
The whole screen tested about 4,800 compounds, of which about 410 (8.5%) showed an effect of 50% or more. The full list was thinned out, with strong results kept by preference.

System: Plasmodium falciparum
Assay: Confirmatory screen in NF54 pLDH assay, in single point, at 2uM, 72h
Assay type: functional, Erythrocyte
Conditions: timepoint 72 hour

| SMILES | % Inhibition [%] |
| --- | --- |
| Nc1ccc(Nc2ccc(F)cc2)c2ccncc12 | 70 |
| CCCc1cccc(CNC2CCN(C3CCN(C)CC3)CC2)c1 | 71 |
| COc1ccc2nc(C)cc(NCc3cccc(NC(=O)c4ccco4)c3)c2c1 | 105 |
| Nc1ccnc2ccc(-c3ccc(C(=O)NCC4CCOCC4)cc3)cc12 | 102 |
| Cc1nc2ccc(Oc3ccccc3)cc2c(O)c1CN(C)C1CCN(C)CC1 | 28 |
| NCCCCc1c(-c2cccnc2)[nH]c2c(Cl)cc(Cl)cc12 | 75 |
| COc1ccnc(NCCCc2nc(-c3ccncc3)cs2)n1 | 64 |
| Cc1cnccc1N1CCCN(Cc2ccccc2OCCN2CCN(C)CC2)CC1 | 102 |
| Cc1cc(NC[C@H](O)COc2ccc(F)cc2)nc2ccccc12 | 81 |
| Cc1cnccc1NCCNCc1cccc(OCCCCN2CCOCC2)c1 | 95 |
| Cc1cccc(N2CCC(NCc3cc(C)cc(CN4CCN(C)CC4)c3C)CC2)c1 | 84 |
| OC1(c2ccc(Cl)cc2)CCN(C[C@@H]2CCCN3CCCC[C@H]23)CC1 | 88 |
| COc1ccc2nc3cc(Cl)ccc3c(O)c2c1 | 39 |
| CCN(Cc1cnn(-c2cccc(Cl)c2)c1)CC1CCN(C2CCN(C)CC2)CC1 | 92 |
| Cc1cc(N2CCC(NCCc3c[nH]cn3)CC2)nc(-c2ccccc2)n1 | 11 |
| Cc1cc(O)c(Cl)cc1-c1cccc2c(N)ccnc12 | 94 |
| Cc1ccc2nccc(N3CCC(N4CCC(O)CC4)CC3)c2c1 | 12 |
| O=C(NC1CCN(CCOc2ccc(Cl)cc2)CC1)c1c[nH]c2ccncc2c1=O | 100 |
| CN1CCC(N(Cc2ccccc2)C(=O)c2cc3cnccc3[nH]2)CC1 | 58 |
| Cc1cc(NCCCN2CCC[C@H](O)C2)c2cc(F)ccc2n1 | 31 |
| O=C(Nc1cncnc1N1CCCC1)c1cc(F)cc2[nH]cnc12 | -8 |
| COc1ccc2c(C)cc(NCCCN3CCC[C@H](C(N)=O)C3)nc2c1 | 100 |
| CC1(N2CCC2)CCC(NC[C@H]2CCN(Cc3ccccc3)C2)CC1 (stereo not given in full) | 66 |
| Cc1cnccc1NCCNCc1cnc(N2CCCCC2)nc1 | 62 |
| CCc1cc(Nc2ccc(N3CCOCC3)nc2)nc(-c2ccncc2)n1 | 42 |

| SMILES | % Inhibition [%] |
| --- | --- |
| CCCN1CCC(N2CC(c3cccnc3)C(c3nc(C4CCCC4)no3)C2)CC1 (stereo not given) | 10 |
| CN(C[C@H](O)COc1cccc(CNCCCOc2cccnc2)c1)C1CCCCC1 | 44 |
| Cc1ccn2cc(-c3ccc(N4CCC(NCc5cccnc5)CC4)cc3)nc2c1 | 102 |
| CN(C)C1(CNc2nc(C(F)(F)F)nc3cc4c(cc23)OCO4)CCCCCC1 | 49 |
| CN(Cc1cn(CC(N)=O)c2ccccc12)CC1CCN(CCc2ccc(F)cc2)CC1 | 41 |
| Cc1cccc(Nc2ccnc(Nc3ccc(N4CCN(C)CC4)cc3)n2)c1 | 99 |
| Cc1ccccc1CN1CCC(CNc2c3c(nc4ccccc24)CCC3)CC1 | 103 |
| CC(C)c1ccc(-c2nc(CN3CCCCC3)cc(CN3CCCCC3)c2O)cc1 | 92 |
| FC(F)(F)c1ccc(-c2c(-c3ccccc3)ncn2Cc2ncn[nH]2)cc1 | 7 |
| Cc1nc(N2CCN(C)CC2)cc(N2CCN(S(=O)(=O)c3ccccc3C(F)(F)F)CC2)n1 | 56 |
| COc1ccc(-c2cc(-c3ccccc3O)n([C@@H]3C(=O)Nc4ccc(Br)cc43)n2)cc1 | 46 |
| COC(=O)c1cn(CCNc2ccnc3cc(Cl)ccc23)cc2c(O)nnc1-2 | 103 |
| Cc1noc(-c2ccnc(NC[C@@H](c3ccccn3)N3CCOCC3)c2)n1 | 100 |
| Cc1ccc2nc(-c3cccc(NC(=O)c4ccc(OC(F)(F)F)c(Cl)c4)c3)[nH]c2n1 | 74 |
| Fc1cccc(Cl)c1CN1CCC(NC[C@H]2CCCOC2)CC1 | 21 |
| COc1ccc2[nH]cc(C3=CCN(c4ccc5nnc(-c6ccccc6F)n5n4)CC3)c2c1 | 41 |
| CN1CCC(N(C)C[C@H](Nc2ncnc3ccccc23)c2ccccc2)CC1 | 102 |
| Brc1cccc(NCCNC2CCN(Cc3cccnc3)CC2)c1 | 41 |
| O=C(Nc1cnc2c(c1)COCC2)c1cc2c(OC(F)(F)F)cccc2[nH]1 | 102 |
| CN([C@@H](c1ccccc1)c1ccccc1Br)S(=O)(=O)c1c[nH]c2ncccc12 | 67 |
| Fc1ccc(-n2cc(CNCCC3CCN(c4ccncc4)CC3)cn2)cc1 | 102 |
| CN(C)Cc1cccc(CCNCc2csc(-c3ccc(C(F)(F)F)cc3)n2)c1 | 88 |
| COc1ccc2c(O)c(Br)c(C)nc2c1 | 72 |
| Cc1ccc2[nH]c(-c3cc4n(n3)CCN(c3ccnc(N)n3)C4)nc2c1C | 97 |
| c1ccc(CN2CCC(CCNC[C@@H]3CCCN4CCCC[C@H]34)CC2)cc1 | 63 |

| SMILES | % Inhibition [%] |
| --- | --- |
| OCC1CCCN1CCCCNC1CC2(CCC2)Oc2ccccc21 (stereo not given) | -5 |
| c1ccc2c(CNCCC3CCN(c4ccncc4)CC3)csc2c1 | 95 |
| CCOc1cc(C(=O)NC2CCN(CC3CCCC3)CC2)cc(-c2ccccc2)c1OC | 99 |
| CCN1CCN(C[C@@H](C)CNCc2cc(-c3ccccc3)ccc2OC)CC1 | -4 |
| O=C(NCc1ccc(OC(F)(F)F)cc1)N(CCN1CCCC1)[C@H]1CCCNC1 | 33 |
| O=C(NCCNc1ccnc2ccncc12)c1ccc(C(F)(F)F)cc1 | 43 |
| COCCNc1nc(N[C@@H](C)c2ccccc2)c2ccccc2n1 | 92 |
| CCOc1ccc2nc(CN(CC)CC3CCN(C4CCN(C)CC4)CC3)ccc2c1 | 99 |
| CN1CCN(CCCCNC2CC3CCC(C2)N3Cc2ccccc2)CC1 (stereo not given) | 41 |
| CN1CCC(N2CCC(NC(=O)c3ccc(S(=O)(=O)N(C)C4CCCCC4)cc3)CC2)CC1 | 39 |
| CCCN1CCC(Nc2cc(C)nc3ccccc23)CC1 | 89 |
| CCNc1nc(C)cc(Nc2ccc(NC(=O)Nc3ccc(F)cc3F)cc2)n1 | 99 |
| O=C(NCC1CC1)c1cc2c(OCc3ccc(Cl)cc3)cccc2[nH]1 | 53 |
| CCOc1ccc2nc(N3CCC(N4CCC([C@H](O)c5cccnc5)CC4)CC3)nc(C)c2c1 | 8 |
| O=C(NCCN1CCCCC1)c1cccc(-c2cnc3ccc(F)cn23)c1 | 21 |
| CCc1ccc2ncnc(NCCCN3CCN(CCO)CC3)c2c1 | 85 |
| Clc1ccc2[nH]c3c(c2c1)CCCC3NC1CCN(C2CCOC2)CC1 (stereo not given) | 96 |
| O[C@@]1(c2c[nH]nn2)CCN(c2ccnc3cc(Cl)ccc23)C1 | 98 |
| CCOc1cc2nccc(N3C[C@H]4CN(C)C[C@H]4C3)c2cc1OCC | 96 |
| c1ccc(-c2ccnc(C3CCN(CC45CNCC4C5)CC3)n2)cc1 (stereo not given) | 96 |
| Cc1ccccc1-c1cccc(CNCCCN2CCC[C@H](O)C2)c1 | 17 |
| CN(c1ccccc1)c1ccc(CN2CCN([C@H]3CCNC3)CC2)cc1 | 0 |
| Cc1cc(NC[C@H]2CN(CC(C)C)CCO2)c2ccccc2n1 | 28 |
| Cc1cc(F)ccc1N1CCC(NCCCNc2cccnc2)CC1 | -2 |
| CN(C[C@H](O)COc1ccccc1CN1CCC(c2ccncc2)CC1)C1CCCCC1 | 84 |
